Assay outcomes as filed in PubChem.
Rows were chosen to be rich in hits. Some 3.6% of all compounds tested hit in one or more screens of this group.
mTORC1 inh: inhibitors of mTORC1 signaling in Tsc2-/- p53-/- MEF cells; AID 493208; Tsc2-/- p53-/- MEF, phospho-rpS6 immunofluorescence/PI, 24 h; 0.78% of 44,000 active; Potency, µM (top dose mostly 38.3 µM), for the others: top-dose activity change, negative = inhibition, hits mostly inhibitors;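 also: potency is read from the fitted curve at half-maximal effect; plate controls were DMSO for no effect and rapamycin for full effect; nearly all actives have a fitted effect of over 50% in size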
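Plate MEFs (Tsc2-/-, p53-/-, empty vector) in DMEM/10% FBS; after 24 h add compound, incubate 24 h at 37 degree Celsius; fix in PFA/TX-100, block, stain phospho-rpS6 and 10 uM PI; scan at 488 nm; report % positive cells.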
HTT prom inh: inhibitors of huntingtin promoter activity; 0.93% of 48,000 active; Potency, µM (titrated, usually from 57.5 µM), inactives show top-dose activity change, negative = inhibition, actives largely listed as inhibitors; HEK293 HTT promoter firefly luciferase reporter, 24 h; also: potency is read from the fitted curve at half-maximal effect; nearly all actives have a fitted effect of over 50% in size
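Luminescence was read after Dual-Glo reagent and a 10 min room-temperature incubation. Values were normalized to vehicle (0% activity) and zero RLU (-100% activity). Reporter HEK293 cells had been exposed to compounds (up to 57.5 uM final) for 24 h.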
OvCa metastasis: blocks SKOV3ip1 adhesion and invasion in omental model; Potency, µM (top dose mostly 45.8 µM), inactives show top-dose activity change, negative = inhibition, actives largely listed as inhibitors; 0.1% of 46,000 active; SKOV3ip1-GFP adhesion/invasion on 3D omental model, fluorescence;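 also: potency is read from the fitted curve at half-maximal effect; plate controls were DMSO wells for no effect and tomatine positive control wells for full effect; nearly all actives have a fitted effect of over 65% in size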
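qHTS, 4-pt dose (0.36-46 umol/L); SKOV3ip1-GFP, 1,200 cells/well, no FBS; primary omental fibroblast/mesothelial co-culture 48 h pre-grown; 2 h RT + 16 h 37 C; PBS wash, 4% PFA; GFP count 488/509 nm.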
HTT-AS promoter: activates huntingtin-antisense promoter activity; HEK293 HTT-AS promoter firefly luciferase reporter, 24 h; response scale: percent change from vehicle, -100% = no light; Potency, µM (series often up to 57.5 µM), inactives show top-dose activity change, positive = activation, actives largely listed as activators; 0.24% of 48,000 active; AID 1508624; also: potency is read from the fitted curve at half-maximal effect; nearly all actives have a fitted effect of over 55% in size
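Firefly luciferase signal from promoter-reporter HEK293 cells was scaled between vehicle (0%) and zero RLU (-100%). Compounds were tested at final concentrations of up to 57.5 uM over 24 h at 37 degrees C. PTC124 at 50 uM final served as control inhibitor.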
PMP22 txn: PMP22 gene transcription modulation; S16 Pmp22-F2sN Schwann cells, FLuc/NLuc coincidence luminescence, 24 h; Potency, µM (doses to about 57.5 µM), for the others: at the top dose activity change, negative = inhibition, actives largely listed as inhibitors; 2% of 43,000 active; AID 1508649; active = clear falling dose curves in both reporters; inconclusive = both reporters move, but less clearly or upward; inactive = either reporter flat; the % is the NLuc reporter signal; also: potency is read from the fitted curve at half-maximal effect; % is scaled to controls: 0 for no effect and ±100 for the full control effect
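Rat S16 Pmp22-F2sN cells, 500-1,000/well in phenol red-free DMEM + 10% FBS, compound-treated 24 h (37C, 5% CO2). Luminescence: FLuc read, Stop&Glo added, NLuc read.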
S16 F2sN tox: cytotoxicity in S16 Pmp22-F2sN Schwann cells. S16 Pmp22-F2sN Schwann cells viability, CellTiter-Glo, 24 h. Potency, µM (top dose mostly 57.5 µM), inactives show at the highest dose activity change, negative = cytotoxicity, hits mostly cytotoxic. 0.48% of 43,000 active; also: potency is read from the fitted curve at half-maximal effect; % is scaled to controls: 0 for no effect and ±100 for the full control effect; nearly all actives have a fitted effect of over 65% in size
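S16 Pmp22-F2sN Schwann cells (500-1,000/well) in phenol-red-free DMEM with 10% FBS received 23 nL compound by pin tool for 24 h at 37 °C. Viability was then read as CellTiter-Glo luminescence after 15 min at room temperature.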
NLuc sat counter: inhibits NanoLuc at saturating substrate, PMP22 counter-screen | shares compounds with PMP22 txn | Potency, µM (series often up to 57.5 µM), for the others: at the highest dose activity change, negative = inhibition, hits mostly inhibitors | 4% of 690 active | Secreted NLuc enzyme (filtered S16 cell medium), Nano-Glo luminescence | AID 1508638; also: potency is read from the fitted curve at half-maximal effect; % is scaled to controls: 0 for no effect and ±100 for the full control effect
NLuc Km ctr: inhibits NanoLuc under Km conditions, PMP22 counter-screen; shares compounds with PMP22 txn; secreted NLuc enzyme, coelenterazine luminescence, Km conditions; Potency, µM (highest dose often 57.5 µM), for the others: top-dose activity change, negative = inhibition, most hits filed as inhibitors; 5% of 690 active; AID 1508639; also: potency is read from the fitted curve at half-maximal effect; % is scaled to controls: 0 for no effect and ±100 for the full control effect
FLuc counter: counter-screen for PMP22 expression modulators: firefly luciferase inhibition. shares compounds with PMP22 txn. purified P. pyralis FLuc, luminescence, 10 min. Potency, µM (highest dose often 57.5 µM), for the others: at the highest dose activity, negative = inhibition, most hits filed as inhibitors. 690 tested, under 10 active. AID 1508640; also: % of control where 0% means no effect
Target sequence (P08659 whole entry, looked up): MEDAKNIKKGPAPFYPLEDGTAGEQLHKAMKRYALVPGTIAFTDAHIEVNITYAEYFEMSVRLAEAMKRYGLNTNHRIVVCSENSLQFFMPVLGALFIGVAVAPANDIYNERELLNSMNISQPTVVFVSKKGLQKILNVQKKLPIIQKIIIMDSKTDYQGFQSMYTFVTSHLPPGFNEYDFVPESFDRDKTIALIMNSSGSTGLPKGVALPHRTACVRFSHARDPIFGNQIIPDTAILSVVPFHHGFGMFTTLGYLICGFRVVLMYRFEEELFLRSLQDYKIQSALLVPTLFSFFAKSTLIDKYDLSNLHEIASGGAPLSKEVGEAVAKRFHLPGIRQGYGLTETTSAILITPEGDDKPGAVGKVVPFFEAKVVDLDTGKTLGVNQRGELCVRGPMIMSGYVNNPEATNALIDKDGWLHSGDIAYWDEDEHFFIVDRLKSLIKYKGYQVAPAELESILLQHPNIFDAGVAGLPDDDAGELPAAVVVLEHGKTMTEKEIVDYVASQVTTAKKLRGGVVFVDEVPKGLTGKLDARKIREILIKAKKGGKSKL
S16 viab conf: confirmation of cytotoxicity in S16 Pmp22-F2sN Schwann cells (luciferase reporters placed in the Pmp22 gene); Potency, µM (doses to about 57.5 µM), without a hit: top-dose activity change, negative = viability loss, hits mostly cytotoxic; 7% of 690 active; AID 1508641; shares compounds with PMP22 txn; S16 Schwann cells viability, CellTiter-Glo ATP luminescence, 24 h; also: potency is read from the fitted curve at half-maximal effect; % is scaled to controls: 0 for no effect and ±100 for the full control effect
PMP22 txn cnf: confirmation of modulators of PMP22 gene transcription in S16 cells | shares compounds with PMP22 txn | S16 Schwann cells Pmp22-F2sN, dual luciferase, 24 h | Potency, µM (doses to about 57.5 µM), for inactives: at the top dose activity change, negative = inhibition, hits mostly inhibitors | 22% of 690 active | AID 1508646; active = clear falling dose curves in both reporters; inconclusive = both reporters move, but less clearly or upward; inactive = either reporter flat; the % is the FLuc reporter signal; also: potency is read from the fitted curve at half-maximal effect
PMP22 HiBiT cnf: confirmation of modulators of rat PMP22 protein expression; Potency, µM (titrated, usually from 27.9 µM), inactives show top-dose activity change, negative = inhibition, hits mostly inhibitors; shares compounds with PMP22 txn; 95 tested, under 10 active; S16 Schwann cells Pmp22-HiBiT, luminescence, 48 h; AID 1508647
* marks the source's active call; other numbers are inactive results; i = inactive; ? = inconclusive; . = not tested or not shown. Unless noted, calls follow the shape of the dose curve; as a rule, active = well fitted curve in the direction sought with a large enough effect; inconclusive = small, poorly fitted or top-dose-only effect, or another doubt; inactive = no such curve, though single readings can be large; an effect the other way counts as inactive or inconclusive.

SMILES	mTORC1 inh	HTT prom inh	OvCa metastasis	HTT-AS promoter	PMP22 txn	S16 F2sN tox	NLuc sat counter	NLuc Km ctr	FLuc counter	S16 viab conf	PMP22 txn cnf	others
Cc1ccc(/C=N/NC(=O)c2ccccc2Oc2ccccc2)o1	.	-17%	5%	-20%	.	.	.	.	.	.	.
COC(=O)COc1ccc(-c2nnc(Nc3ccc(O)cc3)c3ccccc23)cc1	?	0%	2.5µM*	-34%	11µM*	?	12µM*	11µM*	-16%	-19%	?
CC(C)(C)c1nc2c3cc[nH]c(=O)c3c3cc(F)ccc3c2[nH]1	.	-3%	5%	-7%	.	.	.	.	.	.	.
CCOC(=O)N1c2ccc(C(F)(F)F)cc2[C@@H](N(Cc2cc(C(F)(F)F)cc(C(F)(F)F)c2)C(=O)OC)C[C@H]1CC	.	-31%	4%	-12%	.	.	.	.	.	.	.
COc1ccc(CNC(=O)C2CCCN(c3nnc(C)c4c(C)n(-c5ccc(C)cc5)nc34)C2)cc1 (configuration not stated)	-14%	1%	-29%	-18%	17µM*	?	?	?	-4%	?	?
Cc1cc(OCC(=O)Nc2cc(-c3nc4ccccc4[nH]3)ccc2C)ccc1Cl	15µM*	?	i	-26%	-53%	-11%	.	.	.	.	.
Cc1cccc2c1CC[C@H](CN1CCC(c3c(Cl)cccc3Cl)CC1)C[C@@H]2O	.	2%	8%	5%	.	.	.	.	.	.	.
CCNC(=O)c1noc(-c2cc(C(C)C)c(O)cc2O)c1-c1ccc(CN2CCOCC2)cc1	.	?	35%	-64%	.	.	.	.	.	.	.
O=C(CSc1nc(-c2ccccc2)no1)N1CCN(c2ccccc2F)CC1	7%	8%	1%	-9%	-19%	3%	.	.	.	.	.
COc1cc(C2c3c(oc4ccccc4c3=O)C(=O)N2Cc2ccccc2Cl)ccc1O (configuration not stated)	3%	-1%	10%	-10%	11µM*	3%	-9%	-4%	4%	-8%	?
Cc1cccc(CCNc2ncnc3onc(-c4ccc(Cl)cc4)c23)c1	1%	?	i	-41%	19µM*	-19%	-1%	-1%	-6%	?	?
